# Laboratory results from the supplement of paper PMC6555819.
# How the values were obtained:
# Experiment in all cases: PBM binding z-score (relative to random genomic background probes); higher = stronger binding; sequences stand for … in GC…GCGATTGACAGCGTAGAATGAAGG
# [1] = test system: RARb homodimer (NR concentration 270 nM)
# Method in brief: (§1)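 Binding z-scores were set against random background probes. The data came from custom Agilent 4×180K protein-binding microarrays carrying double-stranded probes with 34-nt variable regions, incubated 1 h with ligand-free nuclear receptor dimers. Partner-specific antibodies detected binding, and scanned fluorescence was regression-normalized.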
# [2] = test system: RARg:RXRa (NR concentration 270 nM, RXRa partner concentration 90 nM)
# Method in brief: as §1
# [3] = test system: RARg homodimer (NR concentration 270 nM)
# Method in brief: as §1
# [4] = test system: RXRa DBDmut IVT, anti-RXR (DBD mutation: RXRa K156A/R161A, NR concentration 90 nM)
# Method in brief: as §1
# [5] = test system: RXRa homodimer (NR concentration 180 nM)
# Method in brief: as §1
# [6] = test system: THRa:RXRa (NR concentration 90 nM, RXRa partner concentration 90 nM)
# Method in brief: as §1
# [7] = test system: THRa homodimer (NR concentration 90 nM)
# Method in brief: as §1
# [8] = test system: VDR:RXRa (NR concentration 270 nM, RXRa partner concentration 90 nM)
# Method in brief: as §1
# [9] = test system: VDR homodimer (NR concentration 270 nM)
# Method in brief: as §1
Sequence,PBM binding z-score [1],PBM binding z-score [2],PBM binding z-score [3],PBM binding z-score [4],PBM binding z-score [5],PBM binding z-score [6],PBM binding z-score [7],PBM binding z-score [8],PBM binding z-score [9]
ATCGAAAGGTCGAGGTGAGCATAGAGAAAGGGAA,2.98,4.34,4.61,0.687,4.63,2.98,0.737,2.36,0.234
CCTGCTAGGACATGGTCAGCTAATCTACAGTATG,-0.2,-0.204,0.478,0.385,-0.656,0.568,-0.28,-0.684,-0.547
CGTACTAGGTCATTGACAGGACAGTGAATAGTAA,2.49,4.45,4.13,2.38,2.6,2.9,0.971,2.09,1.45
GCGACTGGGGCATCATCAGGTTACCATAACTTAA,1.15,0.589,0.679,0.291,0.302,2.31,1.31,0.00777,0.0657
ATCTCTAGGTAAGACTCTGTTCAGTGAAGAACGC,0.515,-0.0818,0.134,0.365,0.0121,0.57,0.576,0.234,-0.00157
CGTCCAAGGTCAGAGAGGCCAGTGAATGCCGAGT,4.08,4.46,5.6,2.66,3.4,3.28,1.86,5.4,2.3
TTACCAAGGTGAAAGGTCGTTTATGCACGCCTTG,2.24,3.89,1.62,1.14,5.38,3.17,0.854,3.32,2.03
TGTCGAAGTTCAAAGGTAACGTAAGTATCCACAC,2.43,4.25,3.04,3.6,5.18,2.81,-0.0887,3.71,2.72
CCTATTAGTTGACCATAAGGGCAACCAAAGCTCG,2.24,1.55,1.14,0.788,0.828,2.02,1.47,0.939,0.747
ACTATTAGTTTACTTAGGGCAACCGATACGACGC,0.74,0.56,1.01,1.17,0.51,1.66,0.312,0.639,0.435
TCTTGTAGATCAAGCAGGGTAAGAAAGCCTGAGT,-0.297,-0.27,-0.38,0.436,-0.147,1.2,-0.451,0.33,0.209
CAAACTAGGTCAAGGGCAAAGTCGGTTTGTGCCA,4.17,3.94,4.68,2.01,3.06,3.27,1.43,2.54,1.79
TGAATCAGGTTAAAGATCAGGGAACGTGGCGTCG,-7.29e-05,0.805,0.611,-0.0911,1.71,1.04,-0.365,0.238,-0.0211
AGAATGAGGTTATACGTAAATCAGGGAAGAAAGT,0.771,1.56,1.08,1.72,2.06,2.17,0.605,1.21,0.824
ATCGAAAGGTCGCCGAGGTGAGTATACACCGTTT,3.6,4.9,5.02,1.78,5.24,4.1,1.17,5.39,1.53
ATATTTAGGTTATCGGGTCATTCAGTTTGCGCAT,3.44,3.54,2.82,1.92,3.57,3.62,3.93,5.35,4.95
GCGACTGGGGCCAAGCAGGTTACCATAAGGTTGG,1.2,0.615,0.586,-0.252,0.329,1.3,0.0537,0.713,0.051
AGAATGAGGTTAAGATCACGGAAACAGAATACAT,0.84,2.33,1.81,0.924,2.92,2.47,0.742,1.41,0.686
ATCTCTACGTAACAAGTTCAGTGAAAGAGAGGAC,1.68,0.999,1.24,0.873,0.659,1.07,0.629,1.38,2.6
TAGCCTAGGTCATTCAGGGGCCGGTATAGAAAGC,2.86,5.32,4.21,1.88,3.01,3.42,0.635,2.63,1.53
TCTGCTACGTCAACGATGGTCAGCTAATCTGCTA,-0.67,-0.316,-0.0659,0.0473,-0.261,-0.616,-0.92,-0.548,-1.61
CCTGCTAGGTCATGGTCATCTAATCTACAGTATG,3.47,4,4.75,1.78,2.78,3.08,1.52,1.89,0.674
TCATAAAGGTAATACAGGTGAAAGTCGGCATCTA,1.09,1.3,0.722,1.78,1.67,1.7,0.207,1.72,0.435
ATCGTAAGGTCGAGGTGAGTATAGAGAAAGGGAA,2.13,3,3.23,1.49,2.55,3.43,2.18,1.99,0.892
CCGACTGGGGCATAACGTTACCATAAGCCAGCCC,-0.131,-0.0174,0.122,-0.083,-0.0796,-0.497,-0.431,-0.52,-0.0002
ATTTCTAGGTAAAGATAGTTCAGTGAATGCAAAT,0.935,0.671,0.813,0.38,0.418,1.02,0.00694,1.18,0.94

Sequence,PBM binding z-score [1],PBM binding z-score [2],PBM binding z-score [3],PBM binding z-score [4],PBM binding z-score [5],PBM binding z-score [6],PBM binding z-score [7],PBM binding z-score [8],PBM binding z-score [9]
CGTCGAAGGTCATAGGAGGTCAGTGAAGACAGAT,5.29,6.92,7.53,3,6.64,5.27,1.39,6.76,3.45
GATACAGGGTCAGCTAGAGGCCGGAGTATGGAAA,3.18,5.66,4.38,1.07,4.04,2.7,0.265,2.8,0.333
CTTATTAGTTGACCATAAGGGCAACCGAAGCTCG,2.23,1.24,1.13,0.578,0.722,2.04,1.36,0.523,0.553
GCTGCAAGGTCAGGTTGGTCAGCTAACGGGTACG,3.9,4.56,5.49,2.04,3.72,3.26,1.48,2.81,1.23
CCGACTGGGGCAATGTTACCATAACGCACAGCCA,-0.131,0.0448,0.359,-0.0343,-0.0938,-0.53,-0.342,-0.586,-0.569
ACAGACAGGTGGGTGAAGGTAACTCAGCTGGACG,0.378,0.052,0.248,-0.598,0.193,0.52,-0.174,-0.163,-0.176
AATACAGGGTCATCGTAAGCCAGAGTACGCACAG,3.27,5.55,4.8,3.07,6.56,3.68,1.39,4.87,3.12
ACTAGCAGGCCAACGGTCACTCAAGATTAGTCCG,1.57,0.906,1.57,-0.139,0.345,-0.135,-0.434,-0.505,-0.593
ACTAGTTGGTCAGCTGAGTTCACACACAATTCGG,2.53,1.78,2.11,2.27,1.64,3.33,1.05,4.81,6.71
TGTCAAATTTCAAAGGTAACGTAAGTATCCACAC,0.519,0.768,0.628,-0.231,0.652,1.27,-0.123,0.605,-0.127
GCTAGTTGGTCAATAAAAGGTCACACACCGGTCG,5.51,6.07,5.18,0.854,5.51,3.66,1.83,4.16,2.11
CTCGAAAGGTCGGTTGAGGTGAGTATACGGATAA,2.15,2.63,2.54,0.556,1.95,5.09,1.33,2.14,0.68
GCAACTGGGGCAAAGCAGGTTACCATAAGGTTGG,1.27,0.563,0.56,-0.0375,0.648,2.78,0.101,0.361,-0.248
TCTAGCCGGCCAGAGGGTCACTCAAGAGGTACGG,2.6,2.42,2.26,-0.0421,2.31,1.44,-0.64,1.41,-0.169
CTACCAAGGTGAACAAGGTCGGTGATTACTATTC,1.6,1.22,1.42,0.135,1.23,2.66,1.27,4.17,0.361
ACAGACAGGTGATGAGGGTAACTCAGGCTATCAT,0.681,0.294,0.502,-0.49,0.588,2.72,0.561,0.16,-0.088
CAAACTGGGTCAAAGGTCAAAGTCGAGCCAACCA,5.2,8.56,7.31,2.55,10.1,4.51,1.31,6.65,3.12
TTACCAAGGTGATGGTCGTTGATCCCTCTGTAGA,0.0776,-0.376,-0.245,-0.261,0.284,0.769,0.35,-0.193,-0.232
TCTTGTAGATCAGCAGGAGGTTAAGAAAGATCGA,0.33,0.611,0.176,0.327,0.81,0.885,-0.878,0.561,-0.496
AGAATGAGGTTATACGTAGAGCAGGGAAGAAAGT,0.854,1.69,0.941,1.58,2.1,2.19,0.488,1.23,0.731
AGAATGAGGTTAAGATCAGGGATACAGAATACAT,1.26,2.17,1.83,1.17,2.45,2.78,1.25,1.47,0.506
ATCGAAAGGTCGAGAGGTGAGTATACAGAAAGGC,3,4.69,4.09,0.518,4.53,2.37,-0.0205,2.73,0.542
ACTTGCGGGTCAACGAGGTTATAGCACGCGTATA,3.37,5.21,4.88,2.41,5.33,3.81,1.31,7.55,3.69
CAGCCTAGGTCAGGGCCAGTATAGGAGGAACGTT,2.58,3.08,3.8,-0.416,1.54,2.11,0.526,0.31,-0.18
CCAGACAGGTGAGGAGGTAACTCAGCCTCGATTA,0.852,0.397,0.304,-0.0213,0.216,0.684,0.59,0.00298,0.177
ATACCAAGGTGATCGTGAGGTCGTTGACACTAAC,1.85,2.27,0.855,0.311,1.56,3.63,2.59,3.35,2.93
